The results in this text go back to PubChem BioAssay (EPA / NIEHS).

Each structure is given as a SMILES string. Calls of active or inactive are those of the source. Rule for the calls: active = hit-call score of the fitted dose curve at least 0.9, where 1 is the maximum; inactive = score below 0.9.

Read-out in test [1]: TIMP metallopeptidase inhibitor 1 (TIMP1), TIMP1 (gene 7076)
The experiment in a line: BSK_hDFCGF_TIMP1: BioMAP Diversity Plus: hDFCGF Assay for TIMP metallopeptidase inhibitor 1 (TIMP1) Biomarker Activity (AID 2283062). To be noted: primary human foreskin fibroblasts; actives raise or lower the signal. The gist of the method: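 Bidirectional curve fitting against DMSO baseline yielded this endpoint, based on ELISA detection of TIMP-1 in primary human foreskin fibroblasts exposed to compound for 24 h.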

Read-out in test [2]: Monokine induced gamma interferon (MIG), CXCL9 (gene 4283)
The experiment in a line: BSK_hDFCGF_MIG: BioMAP Diversity Plus: hDFCGF Assay for Monokine induced gamma interferon (MIG) Biomarker Activity (AID 2283063). The note with it: primary human foreskin fibroblasts; actives raise or lower the signal. The gist of the method:
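Endpoint derived by bidirectional fitting relative to DMSO; MIG quantified via ELISA in primary human foreskin fibroblasts harvested 24 h after dosing.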

Read-out in test [3]: Matrix Metallopeptidase 1 (MMP1), MMP1 (gene 4312)
The experiment in a line: BSK_hDFCGF_MMP1: BioMAP Diversity Plus: hDFCGF Assay for Matrix Metallopeptidase 1 (MMP1) Biomarker Activity (AID 2283064). The note with it: primary human foreskin fibroblasts; actives raise or lower the signal. The gist of the method: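 Primary human foreskin fibroblasts exposed to chemicals for 24 h; MMP1 measured by ELISA. Cytotoxicity tracked by SRB staining in parallel cultures; bidirectional fit relative to DMSO.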

Read-out in test [4]: Plasminogen activator inhibitor-1 (PAI1), SERPINE1 (gene 5054)
Kind of test: BSK_hDFCGF_PAI1: BioMAP Diversity Plus: hDFCGF Assay for Plasminogen activator inhibitor-1 (PAI1) Biomarker Activity (AID 2283066). To be noted: primary human foreskin fibroblasts; actives raise or lower the signal. The gist of the method:
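PAI-1 levels, determined by ELISA, served as the endpoint in human foreskin fibroblast cultures exposed to compound for 24 h, with DMSO as baseline.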

Read-out in test [5]: Intercellular Adhesion Molecule 1 (ICAM1), ICAM1 (gene 3383)
Kind of test: BSK_KF3CT_ICAM1: BioMAP Diversity Plus: KF3CT Assay for Intercellular Adhesion Molecule 1 (ICAM1) Biomarker Activity (AID 2283067). The note with it: primary human keratinocytes with fibroblasts; actives raise or lower the signal. The gist of the method: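 Bidirectional curve fitting against a DMSO baseline was applied to ICAM-1 ELISA signal from primary human skin co-cultures harvested 24 h after treatment, with SRB staining of parallel wells for overt cytotoxicity.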

Read-out in test [6]: Interferon-gamma inducible Protein 10 (IP10), CXCL10 (gene 3627)
The experiment in a line: BSK_KF3CT_IP10: BioMAP Diversity Plus: KF3CT Assay for Interferon-gamma inducible Protein 10 (IP10) Biomarker Activity (AID 2283068). To be noted: primary human keratinocytes with fibroblasts; actives raise or lower the signal. The gist of the method: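 ELISA read-out of IP-10 after 24 h chemical dosing of human skin primary co-culture (keratinocytes, foreskin fibroblasts). Gain or loss of signal relative to DMSO, bidirectional curve fit.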

A short description of test [7]: BSK_KF3CT_SRB: Viability Assessment in the BioMAP Diversity Plus: KF3CT Assay (AID 2283069).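 Note: total protein by sulforhodamine B staining as a cytotoxicity measure; read 24 h after compound addition; fitted for both signal gain and loss against DMSO baseline.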 The note with it: primary human keratinocytes with fibroblasts. The gist of the method: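 Human keratinocyte and foreskin fibroblast co-culture exposed to chemical for 24 h. Total protein measured in parallel cultures by 0.1% sulforhodamine B staining after 10% TCA fixation, read at 560 nm; bidirectional fit relative to DMSO.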

Read-out in test [8]: Interleukin-1 alpha (IL1a), IL1A (gene 3552)
The experiment in a line: BSK_KF3CT_IL1a: BioMAP Diversity Plus: KF3CT Assay for Interleukin-1 alpha (IL1a) Biomarker Activity (AID 2283070). To be noted: primary human keratinocytes with fibroblasts; actives raise or lower the signal. The gist of the method:
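Primary human keratinocyte plus foreskin fibroblast co-culture, dosed and measured at 24 h in 96-well plates. IL-1a level quantified by ELISA; bidirectional fit relative to DMSO.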

Read-out in test [9]: TIMP metallopeptidase inhibitor 2 (TIMP2), TIMP2 (gene 7077)
Kind of test: BSK_KF3CT_TIMP2: BioMAP Diversity Plus: KF3CT Assay for TIMP metallopeptidase inhibitor 2 (TIMP2) Biomarker Activity (AID 2283071). To be noted: primary human keratinocytes with fibroblasts; actives raise or lower the signal. The gist of the method: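 Keratinocyte–fibroblast co-culture, 24 h exposure; TIMP-2 ELISA, DMSO-normalised bidirectional fit. Parallel SRB (0.1%, TCA-fixed, 560 nm) total-protein staining gauges cytotoxicity.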

Read-out in test [10]: Transforming growth factor beta 1 (TGFb1), TGFB1 (gene 7040)
Kind of test: BSK_KF3CT_TGFb1: BioMAP Diversity Plus: KF3CT Assay for Transforming growth factor beta 1 (TGFb1) Biomarker Activity (AID 2283072). To be noted: primary human keratinocytes with fibroblasts; actives raise or lower the signal. The gist of the method:
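Signal changes in either direction, relative to DMSO, define activity here. TGF-b1 is read by ELISA from a human keratinocyte-fibroblast co-culture 24 h post-dose.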

Read-out in test [11]: C-C motif chemokine 2 (Homo sapiens) (UniProt P13500)
Kind of test: BSK_KF3CT_MCP1: BioMAP Diversity Plus: KF3CT Assay for Monocyte Chemoattractant Protein 1 (MCP1/CCL2) Biomarker Activity (AID 2283073). To be noted: primary human keratinocytes with fibroblasts; actives raise or lower the signal. The gist of the method: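 Biomarker MCP-1 is measured by ELISA in primary human keratinocytes co-cultured with foreskin fibroblasts, 24 h after chemical treatment; DMSO serves as the negative control and activity baseline.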

Read-out in test [12]: Matrix Metallopeptidase 9 (MMP9), MMP9 (gene 4318)
Kind of test: BSK_KF3CT_MMP9: BioMAP Diversity Plus: KF3CT Assay for Matrix Metallopeptidase 9 (MMP9) Biomarker Activity (AID 2283074).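 For AC50: MMP9 protein level quantified by ELISA in the co-culture.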 The note with it: primary human keratinocytes with fibroblasts; actives raise or lower the signal. The gist of the method: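 Human keratinocyte and foreskin fibroblast co-culture exposed to chemicals for 24 h; MMP9 biomarker measured by ELISA, bidirectional fitting relative to DMSO; cytotoxicity tracked by SRB total protein staining in parallel cultures.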

Read-out in test [13]: urokinase plasminogen activator (uPA), PLAU (gene 5328)
Kind of test: BSK_KF3CT_uPA: BioMAP Diversity Plus: KF3CT Assay for urokinase plasminogen activator (uPA) Biomarker Activity (AID 2283075). To be noted: primary human keratinocytes with fibroblasts; actives raise or lower the signal. The gist of the method: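 Primary human keratinocyte/foreskin fibroblast co-culture exposed to chemical; uPA measured by ELISA at 24 h. Bidirectional fit versus DMSO, with parallel SRB total-protein staining for cytotoxicity.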

Read-out in the next test: CD40, CD40 (gene 958)
The experiment in a line: BSK_LPS_CD40: BioMAP Diversity Plus: LPS Assay for CD40 Biomarker Activity (AID 2283076). The note with it: primary human HUVEC with PBMC; actives raise or lower the signal. The gist of the method: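 Using a multiplexed primary human co-culture (umbilical vein endothelium plus PBMC), CD40 was read by ELISA 24 h after dosing, with cytotoxicity tracked by sulforhodamine B staining of parallel cultures and activity fitted bidirectionally versus DMSO.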

Read-out in test [14]: E-selectin (Homo sapiens) (UniProt P16581)
Kind of test: BSK_LPS_Eselectin: BioMAP Diversity Plus: LPS Assay for Eselectin Biomarker Activity (AID 2283077). To be noted: primary human HUVEC with PBMC; actives raise or lower the signal. The gist of the method:
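Dose chemical onto LPS-driven HUVEC/PBMC co-culture; after 24 h, run ELISA for E-selectin; fit up- and down-going responses relative to DMSO control.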

Read-out in test [15]: Interleukin-8 (IL8), CXCL8 (gene 3576)
The experiment in a line: BSK_LPS_IL8: BioMAP Diversity Plus: LPS Assay for Interleukin-8 (IL8) Biomarker Activity (AID 2283078). To be noted: primary human HUVEC with PBMC; actives raise or lower the signal. The gist of the method:
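In this LPS system, chemical-treated human umbilical vein endothelium/PBMC co-cultures were harvested at 24 h for IL-8 ELISA.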

The nature of test [16]: BSK_LPS_SRB: Viability Assessment in the BioMAP Diversity Plus: LPS Assay (AID 2283079).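 Note: total protein by sulforhodamine B absorbance as a cytotoxicity measure; measured one day after compound addition; fitted in both directions against DMSO so loss or gain of signal counts.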 The note with it: primary human HUVEC with PBMC. The gist of the method:
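Cytotoxicity endpoint in human endothelial–PBMC co-culture: 24 h exposure, then SRB (0.1%) staining, 560 nm read.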

Read-out in test [17]: Interleukin-1 alpha (IL1a), IL1A (gene 3552)
Kind of test: BSK_LPS_IL1a: BioMAP Diversity Plus: LPS Assay for Interleukin-1 alpha (IL1a) Biomarker Activity (AID 2283080). To be noted: primary human HUVEC with PBMC; actives raise or lower the signal. The gist of the method: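 Primary human HUVEC and PBMC co-culture stimulated with LPS is dosed and harvested at 24 h. Both increases and decreases in ELISA-measured IL-1a are scored relative to DMSO.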

Read-out in test [18]: Monocyte Chemoattractant Protein-1 (MCP1), CCL2 (gene 6347)
Kind of test: BSK_LPS_MCP1: BioMAP Diversity Plus: LPS Assay for Monocyte Chemoattractant Protein-1 (MCP1) Biomarker Activity (AID 2283081). To be noted: primary human HUVEC with PBMC; actives raise or lower the signal. The gist of the method: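 Values derive from bidirectional fitting against DMSO of ELISA-measured MCP-1 in a human primary endothelial and mononuclear cell co-culture, 24 h after chemical addition under LPS activation.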

Read-out in test [19]: Vascular cell adhesion molecule 1 (VCAM1), VCAM1 (gene 7412)
Kind of test: BSK_hDFCGF_VCAM1: BioMAP Diversity Plus: hDFCGF Assay for Vascular cell adhesion molecule 1 (VCAM1) Biomarker Activity (AID 2283065).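 For AC50: VCAM-1 protein level quantified by ELISA after 24 h chemical exposure.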 To be noted: primary human foreskin fibroblasts; actives raise or lower the signal. The gist of the method: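 Measured after 24 h chemical treatment of primary human skin fibroblasts, VCAM-1 was detected by ELISA and concentration-response analysed in both directions versus DMSO vehicle.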

Chain of E-selectin (Homo sapiens) (P16581 whole entry, looked up): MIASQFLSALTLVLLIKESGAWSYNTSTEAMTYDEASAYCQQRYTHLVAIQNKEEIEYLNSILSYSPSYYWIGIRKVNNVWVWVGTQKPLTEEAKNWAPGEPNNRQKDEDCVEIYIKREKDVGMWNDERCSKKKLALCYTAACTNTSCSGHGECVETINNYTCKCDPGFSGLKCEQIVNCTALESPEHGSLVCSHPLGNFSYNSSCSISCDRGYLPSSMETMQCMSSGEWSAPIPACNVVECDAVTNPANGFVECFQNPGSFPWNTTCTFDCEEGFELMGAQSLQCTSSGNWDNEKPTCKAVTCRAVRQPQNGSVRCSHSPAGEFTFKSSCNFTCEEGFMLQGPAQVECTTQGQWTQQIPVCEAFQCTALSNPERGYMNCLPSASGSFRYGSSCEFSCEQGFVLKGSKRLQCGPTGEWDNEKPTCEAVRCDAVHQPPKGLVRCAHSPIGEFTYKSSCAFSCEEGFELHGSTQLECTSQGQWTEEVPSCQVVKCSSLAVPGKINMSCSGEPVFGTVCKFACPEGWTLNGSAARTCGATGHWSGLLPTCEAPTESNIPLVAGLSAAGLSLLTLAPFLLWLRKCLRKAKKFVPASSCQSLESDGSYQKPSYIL

For the compound `CCN(CC)C(=O)c1cccc(C)c1`, the result in test [1], in [2], in [3], in test [4], in test [5] and in test [6] was inactive. Besides, the result in test [7], in test [8], in test [9], in [10], in [11] and in test [12] was inactive. Also, the outcome in test [13] is “inactive”; with CD40, CD40 (gene 958) it was “inactive”; in test [14], “inactive”; in [15], “inactive”; in [16] it was “inactive”; in test [17], “inactive”. Also, the outcome in test [18] was inactive.
Regarding `COc1c(Cl)ccc(Cl)c1C(=O)O`, the result in [1], in test [2], in [3], in test [19], in test [4] and in [5] was inactive. In addition, the outcome in test [6], in [7], in test [8], in test [9], in [12] and in test [13] was inactive. The outcome in the test with CD40, CD40 (gene 958) was “inactive”; in [14], “inactive”; in [15], “inactive”; in [16], “inactive”; in test [17], “inactive”; in [18], “inactive”.
On to `O=C(Nc1ccc([N+](=O)[O-])cc1Cl)c1cc(Cl)ccc1O`, for which the AC50 in [1] was 149 nM (active); in test [2], 148 nM (active); in test [3], 227 nM (active); in [19], 148 nM (active); in test [4] it was 148 nM (active); in [5], 1.24 µM (active). The AC50 in test [6] was 148 nM (active); in test [7] it was 148 nM (active); in test [8], 735 nM (active); in [9], 436 nM (active); in test [11], 148 nM (active); in [12], 313 nM (active). In addition, the AC50 in test [13] is 266 nM (active); with CD40, CD40 (gene 958), 161 nM (active); in test [15] it was 470 nM (active); in test [16], 445 nM (active); in [17] it was 109 nM (active). Also, in test [14], the outcome was inactive.
For the compound `CCNc1nc(N)nc(Cl)n1`, the result in [1], in test [2], in test [3], in test [19], in test [4] and in test [5] was inactive. Also, the outcome in [6], in test [7], in test [8], in test [9], in test [10] and in test [11] was inactive. In addition, the outcome in test [12] is “inactive”; in test [13], “inactive”; with CD40, CD40 (gene 958) it was “inactive”; in test [14] it was “inactive”; in test [15] it was “inactive”; in [16], “inactive”. For the same compound, the outcome in [17] and in test [18] was inactive.
Consider `COC(=O)CSc1cc(N=c2sc(=O)n3n2CCCC3)c(F)cc1Cl`, for which the result in [1], in test [2], in test [3], in test [19], in test [4] and in [5] was inactive. Besides, the outcome in [6], in [7], in test [8], in test [9], in test [11] and in [12] was inactive. Further, the outcome in [13] is “inactive”; with CD40, CD40 (gene 958) it was “inactive”; in [14] it was “inactive”; in [15] it was “inactive”; in [16] it was “inactive”; in test [17] it was “inactive”. Also, the result in test [18] was inactive.
Regarding `OB(O)O`, the outcome in test [1], in [2], in test [3], in [19], in test [4] and in [5] was inactive. The outcome in test [6], in [7], in [8], in [9], in [10] and in test [11] was inactive. Besides, the outcome in test [12] is “inactive”; in [13], “inactive”; with CD40, CD40 (gene 958), “inactive”; in test [14] it was “inactive”; in test [15], “inactive”; in [16] it was “inactive”. Also, the outcome in [17] and in test [18] was inactive.
